Results: PubChem BioAssay
Calls of active or inactive are those of the source.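 Rule for the calls, unless noted: active = NADPH fluorescence slope more negative than the mean of all samples by about 3 SD, 99.7% confidence; inactive = the rest.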

Key:
[1] = inhibitors of TNFa-induced NFkB p65 translocation, primary screen, imaging, HUVEC, MLSMR starter and 10KST1 sets (AID 438;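 active = inhibition above 20% together with a positive visual image hit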;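 note: compound added about 3h40 before a 20 min TNFalpha stimulation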;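 for inhibition: signal is the nuclear over cytoplasmic p65 intensity ratio per well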); conditions: HUVEC TNFa-induced p65 nuclear translocation; cell count: measured here: nuclei count (cytotoxicity indicator), at 2.08 µM; inhibition: at 2 µM, stronger effect = higher value, 0% TNFa-plus-vehicle, 100% no-TNFa wells
[2] = inhibitors of mutant huntingtin aggregation, primary screen, imaging, exon1htt(103Q)mCFP cells, high-content imaging (AID 483;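 active = visual image review flags a hit and inhibition of aggregation exceeds 20%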;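 note: compound exposure lasted 3 days before fixation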;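 for nuclei count: percent of the per-plate median nuclei count of sample wells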); conditions: exon1htt(103Q)mCFP cell line, aggregate imaging, at 2 µM; inhibition of aggregation: stronger effect = higher value; nuclei count: measured here: cell count, toxicity
[3] = inhibitors of E-selectin induction by TNFa, primary screen, imaging, HUVEC, immunofluorescence, MLSMR starter and 10KST1 sets (AID 487;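 active = visually confirmed hit in the image check and inhibition above 20%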;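 for inhibition: signal is fraction of cell area covered by stained E-selectin grains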;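 for nuclei count: 100% = median nuclei count of all wells on the same plate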); conditions: HUVEC TNFalpha-induced E-selectin immunofluorescence imaging, at 2 µM; inhibition: stronger effect = higher value; nuclei count: measured here: cell number, toxicity
[4] = biological target: Voltage-gated potassium channel subunit beta-2 (Rattus norvegicus) (UniProt P62483); test: KvBeta enzyme negative modulators, primary screen, biochemical, NADPH fluorescence (AID 622;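 active = fluorescence slope higher than the sample average by over 3 SD, cut at about -0.22 in these data, passing the limit was not always enough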;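 note: slope of raw intensity against log time taken from 70 to 1610 s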); conditions: recombinant KvBeta, 4-cyanobenzaldehyde reduction, at 10 µM, stronger effect = higher value
Voltage-gated potassium channel subunit beta-2 (Rattus norvegicus), sequence (P62483 whole entry, looked up): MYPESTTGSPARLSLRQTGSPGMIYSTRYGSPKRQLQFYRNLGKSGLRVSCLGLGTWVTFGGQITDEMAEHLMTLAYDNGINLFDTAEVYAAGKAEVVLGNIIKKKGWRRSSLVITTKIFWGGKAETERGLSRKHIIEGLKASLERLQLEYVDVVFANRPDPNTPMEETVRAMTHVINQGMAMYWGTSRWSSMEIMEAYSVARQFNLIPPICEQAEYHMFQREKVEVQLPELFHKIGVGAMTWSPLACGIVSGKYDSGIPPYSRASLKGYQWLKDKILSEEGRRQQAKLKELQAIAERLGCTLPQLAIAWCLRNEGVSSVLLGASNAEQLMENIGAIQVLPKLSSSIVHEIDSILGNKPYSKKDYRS

[5] = biological target: Voltage-gated potassium channel subunit beta-2 (Rattus norvegicus) (UniProt P62483); test: KvBeta positive modulators, primary screen, biochemical, NADPH fluorescence (AID 623); conditions: Recombinant KvBeta, NADPH fluorescence decrease slope, 10 min; at 10 µM; stronger effect = lower value;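 note: fluorescence intensity change per second fitted from 20 to 320 s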
[6] = biological target: Alpha-2C adrenergic receptor (Homo sapiens) (UniProt P18825); test: modulators of alpha2C/GIRK thallium flux, primary screen, cell-based, HEK293 alpha2C/GIRK1/2 (AID 624;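 active = fluorescence slope after compound addition differing from the mean of all screened samples at 99.7% confidence, in either direction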;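 note: slope of fluorescence ratio to pre-addition baseline per second over 15 to 24 s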); conditions: thallium flux BTC fluorescence, at 10 µM, actives lie on both sides
Alpha-2C adrenergic receptor (Homo sapiens), sequence (P18825 whole entry, looked up): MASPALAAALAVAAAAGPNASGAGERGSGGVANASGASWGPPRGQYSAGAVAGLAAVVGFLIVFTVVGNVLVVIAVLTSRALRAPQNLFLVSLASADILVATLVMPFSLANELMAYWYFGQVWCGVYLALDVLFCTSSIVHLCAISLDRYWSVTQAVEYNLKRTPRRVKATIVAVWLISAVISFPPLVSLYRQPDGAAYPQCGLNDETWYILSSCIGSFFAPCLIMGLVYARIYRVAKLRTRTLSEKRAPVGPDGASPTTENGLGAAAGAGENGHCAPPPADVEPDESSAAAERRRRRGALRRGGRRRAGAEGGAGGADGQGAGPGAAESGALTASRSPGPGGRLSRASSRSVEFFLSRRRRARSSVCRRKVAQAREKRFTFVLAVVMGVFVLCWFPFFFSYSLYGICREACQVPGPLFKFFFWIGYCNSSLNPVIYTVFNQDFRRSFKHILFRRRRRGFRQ

[7] = inhibitors of Sendai virus-induced IRF3 signaling, primary screen, TLR/RLR signaling modifier project, cell-based, Sendai virus stimulus, luciferase, 10K MLSCN set (AID 602276;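 active = inhibition at or above 50% at 10 µM; inactive = inhibition below 50%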;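 note: firefly luciferase from ISG56 promoter only with Renilla not read in this screen; 0% = Sendai virus plus DMSO and 100% = medium plus DMSO without virus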); conditions: HEK293 RL24 IRF3 luciferase reporter, at 10 µM, stronger effect = higher value
[8] = inhibitors of poly I:C-induced TLR3 signaling, primary screen, cell-based, poly I:C stimulus, luciferase, 10K MLSCN set (AID 602277;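 active = inhibition of the reporter signal at or above 50%; inactive = inhibition below 50%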); conditions: HEK293-TLR3 RL24 IRF3 luciferase reporter, at 10 µM, stronger effect = higher value

Structure (SMILES)	cell count [1]	inhibition [1]	inhibition of aggregation [2]	nuclei count [2] [%]	inhibition [3]	nuclei count [3] [%]	fluorescence slope [4]	NADPH fluorescence slope [5]	slope [6]	inhibition [7]	inhibition [8]
CN(C)c1ccc(C(=O)Nc2nnc(-c3ccc(Cl)cc3)o2)cc1	671	1.3% (inactive)	-15.9% (inactive)	109	-46.6% (inactive)	113	-0.409 (inactive)	-6.1e-05 (inactive)	0.00542 (inactive)	13% (inactive)	29.7% (inactive)
Cc1csc(NC(=O)c2ccco2)n1	464	-3.3% (inactive)	-1.8% (inactive)	109	-72% (inactive)	131	-0.32 (inactive)	-1.3e-06 (inactive)	0.00701 (inactive)	-20.1% (inactive)	-56.9% (inactive)
CC1CCN(C(=O)Cn2cc3c(n2)CCCC3)CC1	931	-1.8% (inactive)	-26% (inactive)	114	-6.8% (inactive)	89.8	-0.612 (inactive)	-7.4e-06 (inactive)	0.00712 (inactive)	-32.6% (inactive)	-60.8% (inactive)
Cc1cccc(Cc2nnc(NC(=O)c3cccc(S(=O)(=O)N4CCOCC4)c3)s2)c1	424	-5.5% (inactive)	-0.5% (inactive)	106	0.9% (inactive)	126	-0.422 (inactive)	-7.5e-06 (inactive)	0.00421 (inactive)	14.3% (inactive)	30.6% (inactive)
Cc1cccc(NC(=O)CCN2CCN(C/C=C/c3ccccc3)CC2)c1	727	4.3% (inactive)	4.2% (inactive)	98.6	15.3% (inactive)	104	-0.511 (inactive)	-2.6e-05 (inactive)	0.00628 (inactive)	13.8% (inactive)	6.07% (inactive)
COCC(=O)Nc1cc(OC)ccc1OC	230	-7% (inactive)	8.8% (inactive)	87.6	-28.5% (inactive)	84.6	-0.501 (inactive)	3.1e-05 (inactive)	0.0057 (inactive)	12.1% (inactive)	31% (inactive)
CC(=O)Nc1ccc(NC(=O)Cn2cc3c(n2)CCC(C)C3)cc1 (centres undefined)	549	-6.3% (inactive)	3.5% (inactive)	95.1	-58.6% (inactive)	103	-0.284 (inactive)	-4.3e-05 (inactive)	0.00496 (inactive)	16.6% (inactive)	23% (inactive)
O=C(Nc1cccc(Cl)c1)N1CCN(Cc2ccccc2)CC1	652	1.3% (inactive)	-6.8% (inactive)	99.5	-40% (inactive)	106	-0.529 (inactive)	-3.3e-05 (inactive)	0.00631 (inactive)	-35.1% (inactive)	-81.7% (inactive)
CCCNc1nc2c(c(=O)n(C)c(=O)n2C)n1Cc1cccc(C)c1	697	-3.6% (inactive)	10.2% (inactive)	97.4	-95.3% (inactive)	148	-0.567 (inactive)	-2.9e-05 (inactive)	0.00499 (inactive)	3.02% (inactive)	4.07% (inactive)
O=C(NCCCCNC(=O)c1c(F)c(F)c(F)c(F)c1F)c1c(F)c(F)c(F)c(F)c1F	778	1% (inactive)	10.7% (inactive)	104	-48.4% (inactive)	110	-0.308 (inactive)	3.6e-05 (inactive)	0.00647 (inactive)	12.8% (inactive)	20% (inactive)
O=C(COc1ccccc1Cl)NCc1ccco1	310	-13% (inactive)	7.5% (inactive)	92.3	-27.9% (inactive)	115	-0.488 (inactive)	-3e-05 (inactive)	0.00673 (inactive)	-22.9% (inactive)	-43.3% (inactive)
Cc1cc(C)cc(NC(=O)CSc2nnc(Cc3cccn3C)n2-c2ccc(F)cc2)c1	479	4% (inactive)	36.9% (inactive)	12.9	39.4% (inactive)	96.5	-0.519 (inactive)	-2e-05 (inactive)	0.00611 (inactive)	13.7% (inactive)	25.8% (inactive)
Cc1nc2ccc(CCO)cc2s1	419	8% (inactive)	2.9% (inactive)	93.2	-162% (inactive)	112	-0.652 (inactive)	3.1e-05 (inactive)	0.00546 (inactive)	5.43% (inactive)	4.05% (inactive)
Cc1ccc2c(c1)NC(=O)C(CC(=O)NCCN(CC(C)C)CC(C)C)O2 (centres undefined)	659	4.4% (inactive)	7.8% (inactive)	102	-11% (inactive)	125	-0.584 (inactive)	6e-06 (inactive)	0.00608 (inactive)	-16.7% (inactive)	-6.31% (inactive)
CC(C)(C)n1nnnc1CN1CCC(NC(=O)NC2CCCCC2)CC1	345	-18.5% (inactive)	10.8% (inactive)	93	-45.9% (inactive)	115	-0.324 (inactive)	9.8e-06 (inactive)	0.00372 (inactive)	11% (inactive)	18.5% (inactive)
O=C(Nc1ccc(Cl)cn1)c1cccnc1	340	-8% (inactive)	2.7% (inactive)	107	-1.5% (inactive)	102	-0.473 (inactive)	1.1e-05 (inactive)	0.00527 (inactive)	-14% (inactive)	-34.8% (inactive)
O=C(c1c(Cl)nc2sccn12)N(C(=O)c1c(Cl)nc2sccn12)c1ccc(Cl)cn1	819	3.8% (inactive)	-20.1% (inactive)	103	-97.4% (inactive)	126	-0.465 (inactive)	7.2e-06 (inactive)	0.00593 (inactive)	-31.5% (inactive)	-77.8% (inactive)
Nc1nc(SCc2nc3scc(-c4cccs4)c3c(=O)[nH]2)n[nH]1	473	3.8% (inactive)	10.7% (inactive)	103	-112% (inactive)	116	-0.432 (inactive)	8.2e-06 (inactive)	0.00447 (inactive)	1.51% (inactive)	4.54% (inactive)
CCNC(=O)CC1C(=O)N(c2ccccc2)C(=O)N1CCC(C)C (centres undefined)	339	2.8% (inactive)	3.6% (inactive)	104	-62.6% (inactive)	97.9	-0.512 (inactive)	-3.8e-05 (inactive)	0.00552 (inactive)	8.08% (inactive)	31.4% (inactive)
Cc1oc(-c2ccccc2F)nc1CS(=O)(=O)CC(=O)N1CCN(Cc2ccccc2)CC1	853	-4% (inactive)	-23.9% (inactive)	90.4	-96.8% (inactive)	109	-0.498 (inactive)	-4.4e-05 (inactive)	0.00602 (inactive)	6.04% (inactive)	-4.63% (inactive)
CCOC(=O)CSc1nnc(-c2ccccc2OC)o1	574	-3.6% (inactive)	-42.2% (inactive)	112	-74.1% (inactive)	105	-0.523 (inactive)	-0.000143 (inactive)	0.00552 (inactive)	-10.7% (inactive)	99.6% (active)
Cc1ccc(N=Cc2ccc[nH]2)c(O)c1	438	4.9% (inactive)	18.3% (inactive)	108	7% (inactive)	112	-0.373 (inactive)	-2.1e-06 (inactive)	0.0076 (inactive)	-10% (inactive)	-22.4% (inactive)
O=C1CN(c2nc3ccccc3n3cnnc23)CC(=O)N1CCc1ccccc1	662	10% (inactive)	-13% (inactive)	112	-66% (inactive)	116	-0.588 (inactive)	-6.3e-05 (inactive)	0.00474 (inactive)	6.8% (inactive)	9.78% (inactive)
O=C(NCC1COc2ccccc2O1)c1ccccc1 (centres undefined)	279	-1.7% (inactive)	-0.5% (inactive)	104	7.4% (inactive)	90.3	-0.62 (inactive)	3.5e-06 (inactive)	0.00453 (inactive)	-21% (inactive)	-82.8% (inactive)
CCOc1cc(C(=O)N2CCN=C2SC)cc(OCC)c1OCC	227	-4.9% (inactive)	-39.5% (inactive)	109	-24.8% (inactive)	108	-0.595 (inactive)	4.6e-06 (inactive)	0.00661 (inactive)	15.5% (inactive)	24.3% (inactive)
O=C(NC12CC3CC(CC(C3)C1)C2)N1CCN(C(=O)C2CCCO2)CC1 (centres undefined)	434	-10.3% (inactive)	-18.6% (inactive)	100	-186% (inactive)	0.2	-0.392 (inactive)	-7.1e-05 (inactive)	0.00603 (inactive)	18% (inactive)	11.1% (inactive)
Cn1c(CNc2nc(-c3ccccc3)cs2)nnc1SCC(=O)N1CCc2ccccc21	628	11.1% (inactive)	18.4% (inactive)	91.5	-65.9% (inactive)	140	-0.595 (inactive)	-3e-05 (inactive)	0.00569 (inactive)	-7.07% (inactive)	5.89% (inactive)
COc1ccc(C(=O)Nc2nncs2)c(OC)c1	746	7.5% (inactive)	-7.4% (inactive)	27	-98.6% (inactive)	111	-0.631 (inactive)	3.8e-06 (inactive)	0.00588 (inactive)	-22.9% (inactive)	-48.7% (inactive)
CN(c1ccccc1C(N)=O)S(=O)(=O)c1ccccc1	385	-2.9% (inactive)	-21.8% (inactive)	95.6	-266% (inactive)	108	-0.355 (inactive)	1.6e-05 (inactive)	0.00547 (inactive)	13% (inactive)	22.7% (inactive)
